Measured values taken from PubChem BioAssay AID743025 (Vanderbilt Specialized Chemistry Center, 2013).
Values without a mark were called inactive. Calls of active or inactive are those of the source.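 How the source made its calls: active means IC50 below 10 µM at human M5 in a calcium flux test, acting as a negative modulator; inactive means the rest.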

Biological target: Muscarinic acetylcholine receptor M5 (Homo sapiens) (UniProt P08912)
Assay: M5 muscarinic receptor negative allosteric modulators, cell-based, single concentration, human M5 (AID 743025)
Settings: CHO-K1 hM5, ACh EC80 calcium flux, Fluo-4; at 10 µM; active compounds read low

Chain of Muscarinic acetylcholine receptor M5 (Homo sapiens) (P08912 whole entry, looked up): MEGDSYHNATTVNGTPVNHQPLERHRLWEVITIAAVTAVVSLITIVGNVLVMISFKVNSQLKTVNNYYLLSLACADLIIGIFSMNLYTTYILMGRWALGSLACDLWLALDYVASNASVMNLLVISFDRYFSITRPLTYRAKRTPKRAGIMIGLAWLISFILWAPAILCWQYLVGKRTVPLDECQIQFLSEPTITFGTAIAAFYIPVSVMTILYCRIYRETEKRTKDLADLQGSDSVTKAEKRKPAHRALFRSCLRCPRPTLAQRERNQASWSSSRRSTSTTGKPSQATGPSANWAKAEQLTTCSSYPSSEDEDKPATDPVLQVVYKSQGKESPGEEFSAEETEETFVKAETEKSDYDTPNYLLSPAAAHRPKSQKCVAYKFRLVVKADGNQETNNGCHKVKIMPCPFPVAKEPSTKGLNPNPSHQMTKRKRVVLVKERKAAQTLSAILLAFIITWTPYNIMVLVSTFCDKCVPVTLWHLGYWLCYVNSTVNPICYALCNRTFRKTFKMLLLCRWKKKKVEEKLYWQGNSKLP

Structure (SMILES) | activity remaining
O=C(c1ccc(F)c(F)c1)N1CCN2C(=O)c3ncccc3C12c1ccccc1 (configuration not stated) | 66.4%
O=C(c1ccc(Cl)cc1)N1CCCN2C(=O)c3ccccc3C12c1ccccc1 (configuration not stated) | 54% (active)
O=C(c1ccc(OC(F)(F)F)cc1)N1CCN2C(=O)c3ccccc3C12c1ccc(Cl)cc1 (configuration not stated) | 1.2% (active)
Cc1ccccc1C(=O)N1CCN2C(=O)c3ccccc3C12c1ccccc1 (configuration not stated) | 50.5% (active)
O=C(c1cccc(C(F)(F)F)c1)N1CCN2C(=O)c3ccccc3C12c1ccccc1 (configuration not stated) | 6.77% (active)
COc1ccc(C(=O)N2CCN3C(=O)c4ccccc4C23c2ccccc2)cc1 (configuration not stated) | 77.7%
O=C(c1ccco1)N1CCN2C(=O)c3ccccc3C12c1ccccc1 (configuration not stated) | 81.3%
O=C(c1cc(F)cc(F)c1)N1CCN2C(=O)c3ccccc3C12c1ccccc1 (configuration not stated) | 4.21% (active)
CC(C)(C)NC(=O)N1CCN2C(=O)c3ccccc3C12c1ccccc1 (configuration not stated) | 83.8%
O=C(c1ccc(OC(F)F)cc1)N1CCN2C(=O)c3ccccc3C12c1ccc(Cl)cc1 (configuration not stated) | 13.3% (active)
CN(C(=O)c1ccccc1)C(c1ccccc1)c1ccccc1 | 84.3%
O=C(c1cccc(F)c1)N1CCN2C(=O)c3ccccc3C12c1ccccc1 (configuration not stated) | 86%
Cc1ccc(C(=O)N2CCN3C(=O)c4ccccc4C23c2ccccc2)cc1 (configuration not stated) | 70.2%
O=C(c1ccc(F)c(F)c1)N1CCc2ccccc2C1c1ccc(Cl)cc1 (configuration not stated) | 67.4%
Cc1cccc(C(=O)N2CCCN3C(=O)c4ccccc4C23c2ccc(Cl)cc2)c1 (configuration not stated) | 72.9%
Cc1cccc(C(=O)N2CCN3C(=O)c4ccccc4C23c2ccccc2)c1 (configuration not stated) | 52.7% (active)
O=C(c1cc(F)cc(F)c1)N1CCCN2C(=O)c3ccccc3C12c1ccc(Cl)cc1 (configuration not stated) | 76.8%
O=C1c2ccccc2C(c2ccccc2)N1c1ccccc1 (configuration not stated) | 82.3%
O=C(c1ccc(F)c(F)c1)N1CCCN2C(=O)c3ccccc3C12c1ccc(Cl)cc1 (configuration not stated) | 80.4%

Structure (SMILES) | activity remaining
Cc1ccccc1C(=O)N(C)C(c1ccccc1)c1ccccc1 | 81.6%
O=C(c1cc(F)ccc1F)N1CCN2C(=O)c3ccccc3C12c1ccccc1 (configuration not stated) | 76%
CSc1ccc(C23c4ccccc4C(=O)N2CCN3C(=O)c2ccc(F)c(F)c2)cc1 (configuration not stated) | 14.6% (active)
O=C(c1ccc(C(F)(F)F)cc1)N1CCN2C(=O)c3ccccc3C12c1ccccc1 (configuration not stated) | 1.06% (active)
Cc1ccc(C(=O)N2CCN3C(=O)c4ccccc4C23c2ccc(C)cc2)cc1 (configuration not stated) | 49.1% (active)
Cc1ccc(C(=O)N2CCN3C(=O)c4ccccc4C23c2ccc(Cl)cc2)cc1 (configuration not stated) | 17.9% (active)
O=C(c1ccccc1F)N1CCN2C(=O)c3ccccc3C12c1ccccc1 (configuration not stated) | 85.8%
CCCN1C(=O)c2ccccc2C1c1ccccc1 (configuration not stated) | 86.1%
O=C(c1cc(Cl)cc(Cl)c1)N1CCCN2C(=O)c3ccccc3C12c1ccccc1 (configuration not stated) | 51.9% (active)
O=C(c1ccc(F)c(F)c1)N1CCN2C(=O)c3ccccc3C12c1ccccc1 (configuration not stated) | 0.88% (active)
O=C(Nc1cccc(Cl)c1)N1CCN2C(=O)c3ccccc3C12c1ccccc1 (configuration not stated) | 83%
CSc1cccc(NC(=S)N2CCN3C(=O)c4ccccc4C32c2ccccc2)c1 (configuration not stated) | 77.7%
N#CC1(c2ccccc2)CCCN1C(=O)c1ccccc1 (configuration not stated) | 84.8%
Cc1ccc(C23c4ccccc4C(=O)N2CCN3C(=O)c2ccc(SC(F)(F)F)cc2)cc1 (configuration not stated) | 10.9% (active)
O=C(c1cccc(C(F)(F)F)c1)N1CCCN2C(=O)c3ccccc3C12c1ccc(Cl)cc1 (configuration not stated) | 78.6%
COc1ccc(C23c4ccccc4C(=O)N2CCN3C(=O)c2cccc(F)c2)cc1 (configuration not stated) | 57.4% (active)
O=C(c1ccc2c(c1)OCO2)N1CCN2C(=O)c3ccccc3C12c1ccc(Cl)cc1 (configuration not stated) | 8.65% (active)
O=C(c1ccccc1)N1CCN2C(=O)c3ncccc3C12c1ccccc1 (configuration not stated) | 78.7%
